Data: paper PMC11006913
Changes are numbered by the printed parent chain.

target: ALX4 (Homo sapiens, UniProt Q9H161 200-286, Q225E); test: PBM; 200 nM protein, PBS; settings: dsDNA, one strand shown
Sequence (Q9H161 200-286 Q225E): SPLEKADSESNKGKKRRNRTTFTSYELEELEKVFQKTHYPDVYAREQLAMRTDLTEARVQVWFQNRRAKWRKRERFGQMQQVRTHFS

Q: Which binding signal does the source give for CGCACCGC here?
A: 8.31 upbm affinity estimate (log intensity, higher = more binding, comparable within an allelic series)

Q: Which binding signal does the source give for GCAGCTGC here?
A: 8.23 upbm affinity estimate (log intensity, higher = more binding, comparable within an allelic series)

Q: With AGGGGACC as the sequence, how does the binding signal read?
A: 8.19 upbm affinity estimate (log intensity, higher = more binding, comparable within an allelic series)

Q: Which binding signal does the source give for GGGGCCCC here?
A: 8.44 upbm affinity estimate (log intensity, higher = more binding, comparable within an allelic series)

target: T1, SIX6 (Homo sapiens, UniProt O95475 114-200, T165G); test: PBM; 200 nM protein, PBS; settings: dsDNA, one strand shown
T1 sequence: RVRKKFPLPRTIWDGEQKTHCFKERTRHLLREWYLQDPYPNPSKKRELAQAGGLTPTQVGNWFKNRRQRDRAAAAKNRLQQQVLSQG

Q: AGGTGCCC was tested. Which binding signal did it give?
A: 8.89 upbm affinity estimate (log intensity, higher = more binding, comparable within an allelic series)

Q: Which binding signal does the source give for CGCACCGC here?
A: 9.05 upbm affinity estimate (log intensity, higher = more binding, comparable within an allelic series)

Q: Which binding signal does the source give for GCAGCTGC here?
A: 9.04 upbm affinity estimate (log intensity, higher = more binding, comparable within an allelic series)

Q: CTGCTGGC was tested. Which binding signal did it give?
A: 8.91 upbm affinity estimate (log intensity, higher = more binding, comparable within an allelic series)

Q: AGACTATC was tested. Which binding signal did it give?
A: 10.2 upbm affinity estimate (log intensity, higher = more binding, comparable within an allelic series)

Q: How did the binding signal turn out when CCAGGGGC was run?
A: 8.91 upbm affinity estimate (log intensity, higher = more binding, comparable within an allelic series)

Q: With GGGGCCCC as the sequence, how does the binding signal read?
A: 8.95 upbm affinity estimate (log intensity, higher = more binding, comparable within an allelic series)

Q: CCGTCGCC was tested. Which binding signal did it give?
A: 8.89 upbm affinity estimate (log intensity, higher = more binding, comparable within an allelic series)

Q: With CACGCCCC as the sequence, how does the binding signal read?
A: 9.18 upbm affinity estimate (log intensity, higher = more binding, comparable within an allelic series)

Q: With CCCTGATC as the sequence, how does the binding signal read?
A: 10.3 upbm affinity estimate (log intensity, higher = more binding, comparable within an allelic series)

Q: For ACGCAACG, which binding signal is on record?
A: 9.2 upbm affinity estimate (log intensity, higher = more binding, comparable within an allelic series)

target: HOXA2 (Homo sapiens, UniProt O43364 129-215, R185T); test: PBM; 200 nM protein, PBS; settings: dsDNA, one strand shown
Sequence (O43364 129-215 R185T): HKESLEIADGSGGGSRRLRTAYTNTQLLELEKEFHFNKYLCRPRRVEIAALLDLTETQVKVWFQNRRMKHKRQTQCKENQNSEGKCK

Q: Which binding signal does the source give for GCAGCTGC here?
A: 7.31 upbm affinity estimate (log intensity, higher = more binding, comparable within an allelic series)

Q: Which binding signal does the source give for CCAGGGGC here?
A: 7.15 upbm affinity estimate (log intensity, higher = more binding, comparable within an allelic series)

Q: For GGGGCCCC, which binding signal is on record?
A: 7.49 upbm affinity estimate (log intensity, higher = more binding, comparable within an allelic series)

Q: With GCCCGGGC as the sequence, how does the binding signal read?
A: 6.98 upbm affinity estimate (log intensity, higher = more binding, comparable within an allelic series)

target: HOXA4 (Homo sapiens, UniProt Q00056 201-287, R217L); test: PBM; 200 nM protein, PBS; settings: dsDNA, one strand shown
Sequence (Q00056 201-287 R217L): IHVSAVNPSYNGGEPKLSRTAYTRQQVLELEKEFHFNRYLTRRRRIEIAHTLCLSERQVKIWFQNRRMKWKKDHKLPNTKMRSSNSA

Q: CACGCCCC was tested. Which binding signal did it give?
A: 9.86 upbm affinity estimate (log intensity, higher = more binding, comparable within an allelic series)

Q: How did the binding signal turn out when GGGGCTCA was run?
A: 9.78 upbm affinity estimate (log intensity, higher = more binding, comparable within an allelic series)

Q: For CCCGTCCC, which binding signal is on record?
A: 9.77 upbm affinity estimate (log intensity, higher = more binding, comparable within an allelic series)

Q: How did the binding signal turn out when ACTAATCG was run?
A: 11.2 upbm affinity estimate (log intensity, higher = more binding, comparable within an allelic series)

target: HOXB9 (Homo sapiens, UniProt P17482 171-250); test: PBM; 200 nM protein, PBS; settings: dsDNA, one strand shown
Sequence (P17482 171-250): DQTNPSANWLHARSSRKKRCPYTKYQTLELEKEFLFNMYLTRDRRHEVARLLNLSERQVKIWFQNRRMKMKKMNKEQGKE

Q: With ATATTAAT as the sequence, how does the binding signal read?
A: 11.8 upbm affinity estimate (log intensity, higher = more binding, comparable within an allelic series)

Q: With GGATTACA as the sequence, how does the binding signal read?
A: 9.44 upbm affinity estimate (log intensity, higher = more binding, comparable within an allelic series)

Q: ATTTATGG was tested. Which binding signal did it give?
A: 12.1 upbm affinity estimate (log intensity, higher = more binding, comparable within an allelic series)

Q: For CCAGGGGC, which binding signal is on record?
A: 8.33 upbm affinity estimate (log intensity, higher = more binding, comparable within an allelic series)

Q: With GGGGCCCC as the sequence, how does the binding signal read?
A: 8.5 upbm affinity estimate (log intensity, higher = more binding, comparable within an allelic series)

Q: CACGCCCC was tested. Which binding signal did it give?
A: 8.48 upbm affinity estimate (log intensity, higher = more binding, comparable within an allelic series)

target: T2, SIX6 (Homo sapiens, UniProt O95475 114-200, T139Q); test: PBM; 200 nM protein, PBS; settings: dsDNA, one strand shown
T2 sequence: T1 sequence with T26Q, G52T

Q: AGGTGCCC was tested. Which binding signal did it give?
A: 8.92 upbm affinity estimate (log intensity, higher = more binding, comparable within an allelic series)

Q: How did the binding signal turn out when CGCACCGC was run?
A: 9.17 upbm affinity estimate (log intensity, higher = more binding, comparable within an allelic series)

Q: Which binding signal does the source give for GCAGCTGC here?
A: 9.1 upbm affinity estimate (log intensity, higher = more binding, comparable within an allelic series)

Q: For CTGCTGGC, which binding signal is on record?
A: 8.84 upbm affinity estimate (log intensity, higher = more binding, comparable within an allelic series)

Q: For AGACTATC, which binding signal is on record?
A: 10.4 upbm affinity estimate (log intensity, higher = more binding, comparable within an allelic series)

Q: How did the binding signal turn out when CCAGGGGC was run?
A: 8.83 upbm affinity estimate (log intensity, higher = more binding, comparable within an allelic series)

Q: With GGGGCCCC as the sequence, how does the binding signal read?
A: 9.06 upbm affinity estimate (log intensity, higher = more binding, comparable within an allelic series)

Q: With CCGTCGCC as the sequence, how does the binding signal read?
A: 9.02 upbm affinity estimate (log intensity, higher = more binding, comparable within an allelic series)

Q: CACGCCCC was tested. Which binding signal did it give?
A: 9.14 upbm affinity estimate (log intensity, higher = more binding, comparable within an allelic series)

Q: Which binding signal does the source give for CCCTGATC here?
A: 10.4 upbm affinity estimate (log intensity, higher = more binding, comparable within an allelic series)

Q: For ACGCAACG, which binding signal is on record?
A: 9.17 upbm affinity estimate (log intensity, higher = more binding, comparable within an allelic series)

target: CRX (Homo sapiens, UniProt O43186 26-111, E42D); test: PBM; 200 nM protein, PBS; settings: dsDNA, one strand shown
Sequence (O43186 26-111 E42D): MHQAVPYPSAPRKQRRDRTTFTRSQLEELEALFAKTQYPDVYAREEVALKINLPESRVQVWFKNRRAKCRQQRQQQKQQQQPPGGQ

Q: For GGGGACCC, which binding signal is on record?
A: 8.31 upbm affinity estimate (log intensity, higher = more binding, comparable within an allelic series)

Q: How did the binding signal turn out when GAGGTACC was run?
A: 8.18 upbm affinity estimate (log intensity, higher = more binding, comparable within an allelic series)

Q: With AGGTGCCC as the sequence, how does the binding signal read?
A: 8.38 upbm affinity estimate (log intensity, higher = more binding, comparable within an allelic series)

Q: How did the binding signal turn out when GTGGATTA was run?
A: 13.3 upbm affinity estimate (log intensity, higher = more binding, comparable within an allelic series)

Q: With GACGCGTC as the sequence, how does the binding signal read?
A: 8.54 upbm affinity estimate (log intensity, higher = more binding, comparable within an allelic series)

Q: For CCCCTGGA, which binding signal is on record?
A: 8.46 upbm affinity estimate (log intensity, higher = more binding, comparable within an allelic series)

Q: ATATTAAT was tested. Which binding signal did it give?
A: 11.5 upbm affinity estimate (log intensity, higher = more binding, comparable within an allelic series)

Q: With CAGATTAA as the sequence, how does the binding signal read?
A: 13.1 upbm affinity estimate (log intensity, higher = more binding, comparable within an allelic series)

Q: With CGCACCGC as the sequence, how does the binding signal read?
A: 8.2 upbm affinity estimate (log intensity, higher = more binding, comparable within an allelic series)

Q: For ATAATCTG, which binding signal is on record?
A: 13 upbm affinity estimate (log intensity, higher = more binding, comparable within an allelic series)

Q: Which binding signal does the source give for GGATTACA here?
A: 13 upbm affinity estimate (log intensity, higher = more binding, comparable within an allelic series)

Q: Which binding signal does the source give for GCAGCTGC here?
A: 8.55 upbm affinity estimate (log intensity, higher = more binding, comparable within an allelic series)

Q: Which binding signal does the source give for CCAGATTA here?
A: 13 upbm affinity estimate (log intensity, higher = more binding, comparable within an allelic series)

Q: With AGGGGACC as the sequence, how does the binding signal read?
A: 8.22 upbm affinity estimate (log intensity, higher = more binding, comparable within an allelic series)

Q: With TAATCTGA as the sequence, how does the binding signal read?
A: 12.8 upbm affinity estimate (log intensity, higher = more binding, comparable within an allelic series)

Q: How did the binding signal turn out when CTGCTGGC was run?
A: 8.3 upbm affinity estimate (log intensity, higher = more binding, comparable within an allelic series)

Q: For AGACTATC, which binding signal is on record?
A: 9.51 upbm affinity estimate (log intensity, higher = more binding, comparable within an allelic series)

Q: For CAGATTAG, which binding signal is on record?
A: 13.1 upbm affinity estimate (log intensity, higher = more binding, comparable within an allelic series)

Q: Which binding signal does the source give for GCAGATTA here?
A: 13 upbm affinity estimate (log intensity, higher = more binding, comparable within an allelic series)

Q: Which binding signal does the source give for GATTAATA here?
A: 12.7 upbm affinity estimate (log intensity, higher = more binding, comparable within an allelic series)

Q: How did the binding signal turn out when ATTTATGG was run?
A: 9.96 upbm affinity estimate (log intensity, higher = more binding, comparable within an allelic series)

Q: How did the binding signal turn out when CCAGGGGC was run?
A: 7.94 upbm affinity estimate (log intensity, higher = more binding, comparable within an allelic series)

Q: Which binding signal does the source give for GGGGCCCC here?
A: 8.69 upbm affinity estimate (log intensity, higher = more binding, comparable within an allelic series)

Q: Which binding signal does the source give for CCGTCGCC here?
A: 8.26 upbm affinity estimate (log intensity, higher = more binding, comparable within an allelic series)

Q: CCCGACCC was tested. Which binding signal did it give?
A: 8.12 upbm affinity estimate (log intensity, higher = more binding, comparable within an allelic series)

Q: For AGATTAGC, which binding signal is on record?
A: 13.1 upbm affinity estimate (log intensity, higher = more binding, comparable within an allelic series)

Q: Which binding signal does the source give for GCCCGGGC here?
A: 8.04 upbm affinity estimate (log intensity, higher = more binding, comparable within an allelic series)

Q: With CACGCCCC as the sequence, how does the binding signal read?
A: 8.24 upbm affinity estimate (log intensity, higher = more binding, comparable within an allelic series)

Q: How did the binding signal turn out when CTGGGGCA was run?
A: 8.24 upbm affinity estimate (log intensity, higher = more binding, comparable within an allelic series)

Q: With GGGGCTCA as the sequence, how does the binding signal read?
A: 9.8 upbm affinity estimate (log intensity, higher = more binding, comparable within an allelic series)

Q: How did the binding signal turn out when ACAGATTA was run?
A: 12.7 upbm affinity estimate (log intensity, higher = more binding, comparable within an allelic series)

Q: CCCTGATC was tested. Which binding signal did it give?
A: 10 upbm affinity estimate (log intensity, higher = more binding, comparable within an allelic series)

Q: With ACGCAACG as the sequence, how does the binding signal read?
A: 8.41 upbm affinity estimate (log intensity, higher = more binding, comparable within an allelic series)

Q: For CCCGTCCC, which binding signal is on record?
A: 8.37 upbm affinity estimate (log intensity, higher = more binding, comparable within an allelic series)

Q: For ATTATCTC, which binding signal is on record?
A: 11.5 upbm affinity estimate (log intensity, higher = more binding, comparable within an allelic series)

Q: For ACTAATCG, which binding signal is on record?
A: 11.9 upbm affinity estimate (log intensity, higher = more binding, comparable within an allelic series)

Q: Which binding signal does the source give for GACCGACA here?
A: 8.36 upbm affinity estimate (log intensity, higher = more binding, comparable within an allelic series)

Q: How did the binding signal turn out when ACCAGCCC was run?
A: 8.32 upbm affinity estimate (log intensity, higher = more binding, comparable within an allelic series)

target: HOXC9 (Homo sapiens, UniProt P31274 178-260); test: PBM; 200 nM protein, PBS; settings: dsDNA, one strand shown
Sequence (P31274 178-260): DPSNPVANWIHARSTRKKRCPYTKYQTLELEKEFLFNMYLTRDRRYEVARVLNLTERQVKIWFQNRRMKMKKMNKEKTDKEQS

Q: Which binding signal does the source give for GGGGACCC here?
A: 9.5 upbm affinity estimate (log intensity, higher = more binding, comparable within an allelic series)

Q: With GACGCGTC as the sequence, how does the binding signal read?
A: 9.79 upbm affinity estimate (log intensity, higher = more binding, comparable within an allelic series)

Q: For ATATTAAT, which binding signal is on record?
A: 12.5 upbm affinity estimate (log intensity, higher = more binding, comparable within an allelic series)

Q: For AGGGGACC, which binding signal is on record?
A: 9.69 upbm affinity estimate (log intensity, higher = more binding, comparable within an allelic series)

Q: How did the binding signal turn out when ATTTATGG was run?
A: 12.9 upbm affinity estimate (log intensity, higher = more binding, comparable within an allelic series)

Q: For ATTATCTC, which binding signal is on record?
A: 11.4 upbm affinity estimate (log intensity, higher = more binding, comparable within an allelic series)

Q: Which binding signal does the source give for ACCAGCCC here?
A: 9.8 upbm affinity estimate (log intensity, higher = more binding, comparable within an allelic series)

target: ALX3 (Homo sapiens, UniProt O95076 139-225, N203Q); test: PBM; 200 nM protein, PBS; settings: dsDNA, one strand shown
Sequence (O95076 139-225 N203Q): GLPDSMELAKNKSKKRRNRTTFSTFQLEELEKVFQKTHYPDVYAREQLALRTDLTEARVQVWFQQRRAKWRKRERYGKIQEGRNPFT

Q: ATATTAAT was tested. Which binding signal did it give?
A: 8.63 upbm affinity estimate (log intensity, higher = more binding, comparable within an allelic series)
